The target in assay [1] is Cellular tumor antigen p53 (Homo sapiens) (UniProt P04637). As to the kind of experiment: Primary qHTS for small molecule compounds that upregulate eGFP-tagged delta133p53alpha (in N-terminal) cells. (AID 2060322).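 Also: 0% = DMSO vehicle and 100% = reference activator; nearly all actives have a fitted effect of over 75% in size.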 The following applies: NCI-H358 eGFP-delta133p53alpha fluorescence, 24 h; activation: stronger effect = higher value. A digest of the protocol: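 NCI-H358 cells pre-induced 24 h with 10 ng/ml doxycycline to express N-terminal eGFP-delta133p53alpha, then dosed 24 h at 37C without doxycycline; fixed, Hoechst-stained, GFP intensity by laser scanning cytometry, normalized to DMSO (0%) and 57.5 uM 5-azacytidine (100%).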
Cellular tumor antigen p53 (Homo sapiens), sequence (P04637 whole entry, looked up): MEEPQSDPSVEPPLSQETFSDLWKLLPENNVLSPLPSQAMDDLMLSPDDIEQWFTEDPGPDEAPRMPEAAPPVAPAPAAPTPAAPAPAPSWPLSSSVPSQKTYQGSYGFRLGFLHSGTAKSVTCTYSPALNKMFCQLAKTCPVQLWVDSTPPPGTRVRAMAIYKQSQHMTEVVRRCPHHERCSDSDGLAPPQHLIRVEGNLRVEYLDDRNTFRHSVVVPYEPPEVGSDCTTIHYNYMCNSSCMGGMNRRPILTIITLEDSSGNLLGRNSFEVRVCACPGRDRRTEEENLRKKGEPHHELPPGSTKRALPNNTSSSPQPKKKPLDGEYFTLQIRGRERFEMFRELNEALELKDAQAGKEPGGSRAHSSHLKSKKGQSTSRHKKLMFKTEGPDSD
For orientation: qHTS replaces the single test concentration by a dilution series.

The target in assay [2] is Aldehyde dehydrogenase, mitochondrial (Homo sapiens) (UniProt P05091). As to the kind of experiment: qHTS for Inhibitors of the Aldehyde Dehydrogenase Family (ALDH2) Primary screen (AID 2061308).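 Also: plate controls were vehicle for no effect and reference inhibitor for full effect; nearly all actives have a fitted effect of over 55% in size.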 Particulars: ALDH2 enzyme inhibition qHTS, 1536-well; series mostly up to 56 µM.
In assay [3] the target is Retinaldehyde dehydrogenase 3 (Homo sapiens) (UniProt P47895). As to the kind of experiment: qHTS for Inhibitors of the Aldehyde Dehydrogenase Family (ALDH1A3) Validation screen (AID 2061312). Also: % is scaled to controls: 0 for no effect and ±100 for the full control effect; nearly all actives have a fitted effect of over 45% in size. The following applies: ALDH1A3 enzyme inhibition qHTS validation, fluorescence; series mostly up to 84.7 µM.
Assay [4] has the same target. In words: qHTS for Inhibitors of the Aldehyde Dehydrogenase Family (ALDH1A3) Primary screen (AID 2061315).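 Also: plate controls were DMSO vehicle for no effect and reference inhibitor for full effect.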 The following applies: ALDH inhibition qHTS; series mostly up to 56 µM.
The nature of assay [5]: BET inhibitor-based combinations targeting novel dependencies in MECOM-rearranged (r) AML: SET-2 cell line (AID 2202231). Also: nearly all actives have a fitted effect of over 35% in size. Also: potency is read from the fitted curve at half-maximal effect.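 As to viability: plate controls were DMSO treated cells for no effect and wells without cells for full effect.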 Particulars: SET-2 AML cells viability, CellTiter-Glo luminescence, 48 h; viability: stronger effect = lower value, concentration not given here. A digest of the protocol: (§1)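 A 48 hr incubation preceded viability reading by CellTiter-Glo, with 15 min room-temperature development. Dose series had 11 points; normalization used DMSO and empty wells; AUC was computed and mean-centered per line as Z-AUC.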

A short description of assay [6]: BET inhibitor-based combinations targeting novel dependencies in MECOM-rearranged (r) AML: OCI-AML3 cell line (AID 2202232). Also: nearly all actives have a fitted effect of over 35% in size. Also: potency is read from the fitted curve at half-maximal effect. The following applies: CellTiter-Glo luminescence, 48 h; Potency: OCI-AML3 viability; series mostly up to 46 µM. A digest of the protocol:
as §1
Background: Cellular ATP, detected with luciferase, serves as a proxy for viable cell number.

The nature of assay [7]: BET inhibitor-based combinations targeting novel dependencies in MECOM-rearranged (r) AML: HNT-34 cell line (AID 2202234).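 Also: plate controls were vehicle wells for no effect and cell-free wells for full effect; nearly all actives have a fitted effect of over 35% in size.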 Particulars: HNT-34 AML viability, CellTiter-Glo luminescence, 48 h; series mostly up to 46 µM. A digest of the protocol: (§2)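 Each compound is tested in an 11-point concentration series against 500 seeded cells/well for 48 hr. The luminescent viability signal is normalized to DMSO and blank wells, then reduced to AUC and a cell-line-centred Z-AUC.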

Assay [8] in a line: BET inhibitor-based combinations targeting novel dependencies in MECOM-rearranged (r) AML: UCSD-AML1 cell line (AID 2202235). Also: nearly all actives have a fitted effect of over 40% in size. Also: potency is read from the fitted curve at half-maximal effect. Particulars: UCSD-AML1 AML cells viability, CellTiter-Glo, 48 h; series mostly up to 46 µM. In outline:
as §2

A short description of assay [9]: BET inhibitor-based combinations targeting novel dependencies in MECOM-rearranged (r) AML: AML-191 cell line (AID 2202236;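 also: plate controls were vehicle wells for no effect and wells without cells for full effect; nearly all actives have a fitted effect of over 35% in size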). Particulars: AML-191 viability, CellTiter-Glo luminescence, 48 h; series mostly up to 46 µM. In outline:
as §1

A short description of assay [10]: BET inhibitor-based combinations targeting novel dependencies in MECOM-rearranged (r) AML: AML-194 cell line (AID 2202237; also: nearly all actives have a fitted effect of over 40% in size; also: potency is read from the fitted curve at half-maximal effect). The following applies: AML-194 (MECOM-r AML) viability, CellTiter-Glo, 48 h; series mostly up to 46 µM. In outline: as §1
A short description of assay [11]: BET inhibitor-based combinations targeting novel dependencies in MECOM-rearranged (r) AML: MV-4-11 cell line (AID 2202233).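 Also: plate controls were DMSO for no effect and blank wells for full effect; nearly all actives have a fitted effect of over 45% in size.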 Particulars: MV-4-11 AML viability, CellTiter-Glo luminescence, 48 h; series mostly up to 46 µM. A digest of the protocol: as §2

What is called viability is a read-out of living cells in per cent, often relative to untreated cells.

Structures are written as SMILES. Values joined by “and” are separate entries in the source; they are usually repeats but may differ in a detail not shown here. Equal entries are not always repeated. Records with an inconclusive call do not appear. Values without a mark were called inactive. Active and inactive are the calls of the source. Calls follow the shape of the dose curve; as a rule, active = well fitted curve in the direction sought with a large enough effect; inconclusive = small, poorly fitted or top-dose-only effect, or another doubt; inactive = no such curve, though single readings can be large; an effect the other way counts as inactive or inconclusive.

With `OC[C@H]1O[C@@H](Oc2cc(O)cc(/C=C/c3ccc(O)cc3)c2)[C@H](O)[C@@H](O)[C@@H]1O`, the activation in assay [1] was -6.21%. The Potency entry in assay [2], in assay [3], in [4], in assay [6], in assay [7] and in assay [8] was “inactive” each time. For the same compound, the Potency entry in [9] and in assay [10] was “inactive” in each case. Also, in assay [5], the viability was 115%.
As for `C[C@H](NC(=O)Cc1cc(F)cc(F)c1)C(=O)N[C@@H]1C(=O)N(C)c2ccccc2-c2ccccc21`, the activation in assay [1] is 27.1% and -2.39%. Further, the Potency result in assay [2], in assay [3], in assay [4], in [11], in assay [7] and in [8] was “inactive” in each case. For the same compound, the Potency result in [9] and in assay [10] was “inactive” in each case. Further, the viability in assay [5] was 121%.
`CC(C)(C)NC(=O)Nc1cccc(Nc2ncc(F)c(NC(C)(C)CO)n2)c1`: the activation in assay [1] was -4.76% and -4.3%. The Potency result in assay [2], in [3] and in assay [4] was “inactive” each time. Besides, the Potency is 16.6 µM (active) in assay [5], 3.72 µM (active) in assay [6], 3.72 µM (active) in [8] and 5.9 µM (active) in assay [10].
Regarding `COc1ccc2cc(OCC3(C(=O)O)CN(C(=O)c4ccc(F)cc4)C3)ccc2c1`, the activation in assay [1] is 2.86%. For the same compound, the Potency entry in [2], in assay [3], in assay [4], in assay [7], in [8] and in assay [9] was “inactive” each time. Also, in [10], the Potency entry was “inactive”. Also, the viability in assay [5] was 113%.
With `Cc1csc(NC(=O)c2sc3nc4c(c(C(F)(F)F)c3c2N)CCC4)n1`, in assay [1], the activation was -4.78%. Besides, the Potency entry in assay [2], in assay [3], in [4], in assay [11], in [7] and in [9] was “inactive” in each case. Further, the Potency result in assay [10] was “inactive”. Besides, the viability in assay [5] was 97.5%.

For the origin of these results see PubChem BioAssay (NCATS).
